Experimental data from PubChem BioAssay (NCATS).
Inconclusive results are not listed. Values without a mark were called inactive. Calls of active or inactive are those of the source. Calls follow the shape of the dose curve; as a rule, active = well fitted inhibition curve with a large enough effect; inconclusive = small, poorly fitted or top-dose-only effect; inactive = no such curve, though single readings can be large or run the other way.

These compounds were tested against Rap guanine nucleotide exchange factor 4 (Homo sapiens) (UniProt Q8WZA2) (assay: Confirmatory qHTS for antagonist of cAMP-regulated guanine nucleotide exchange factor 4 (EPAC2) (AID 1645885; also: nearly all actives have a fitted effect of over 25% in size; also: potency is read from the fitted curve at half-maximal effect; as to activity change, negative = inhibition: % is scaled to controls: 0 for no effect and ±100 for the full control effect)). Conditions: EPAC2 Rap1B-BODIPY-GDP exchange fluorescence, biochemical; series mostly up to 12.7 µM; activity change, negative = inhibition: at the top concentration.
Sequence of Rap guanine nucleotide exchange factor 4 (Homo sapiens) (Q8WZA2 whole entry, looked up): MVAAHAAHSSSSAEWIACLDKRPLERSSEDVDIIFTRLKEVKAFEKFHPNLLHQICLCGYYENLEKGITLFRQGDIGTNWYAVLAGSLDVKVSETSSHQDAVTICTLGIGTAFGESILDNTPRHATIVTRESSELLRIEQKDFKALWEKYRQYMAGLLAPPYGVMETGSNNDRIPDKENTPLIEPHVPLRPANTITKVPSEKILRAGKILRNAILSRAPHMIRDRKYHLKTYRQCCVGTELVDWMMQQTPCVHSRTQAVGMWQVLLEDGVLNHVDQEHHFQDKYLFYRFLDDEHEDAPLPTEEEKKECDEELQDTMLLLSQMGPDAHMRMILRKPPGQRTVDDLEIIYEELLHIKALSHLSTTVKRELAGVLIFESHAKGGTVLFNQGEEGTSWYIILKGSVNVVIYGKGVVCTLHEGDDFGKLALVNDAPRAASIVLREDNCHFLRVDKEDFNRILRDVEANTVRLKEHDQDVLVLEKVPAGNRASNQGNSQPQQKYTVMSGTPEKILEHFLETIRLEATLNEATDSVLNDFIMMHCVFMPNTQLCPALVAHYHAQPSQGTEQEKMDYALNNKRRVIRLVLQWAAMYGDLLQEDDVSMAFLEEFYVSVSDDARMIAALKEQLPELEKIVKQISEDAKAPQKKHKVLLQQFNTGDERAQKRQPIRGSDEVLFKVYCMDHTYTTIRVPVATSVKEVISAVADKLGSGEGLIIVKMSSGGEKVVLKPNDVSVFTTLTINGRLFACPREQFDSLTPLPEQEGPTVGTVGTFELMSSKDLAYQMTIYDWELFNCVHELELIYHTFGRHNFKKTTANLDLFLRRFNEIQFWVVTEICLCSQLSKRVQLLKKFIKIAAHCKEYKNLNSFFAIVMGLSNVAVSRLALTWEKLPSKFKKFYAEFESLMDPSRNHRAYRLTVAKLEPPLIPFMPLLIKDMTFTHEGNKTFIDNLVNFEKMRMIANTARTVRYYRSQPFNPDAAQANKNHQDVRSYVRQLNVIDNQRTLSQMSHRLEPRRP

Row | SMILES | activity change, negative = inhibition | outcome | Potency
1 | COC(=O)[C@]12CCCCC=C1N(Cc1ccco1)C(=O)[C@H](CC(=O)NCc1cccs1)C2 | -29.5% [at 114 µM] |  | 
2 | CCc1cc(-c2n[nH]c(C)c2-c2ccccc2Cl)c(O)cc1OC |  | inactive | 
3 | Cc1ccc(C2c3c(-c4cc(C)ccc4O)n[nH]c3C(=O)N2Cc2ccco2)cc1 (stereo not drawn) |  | inactive [at 12.7 µM] | 
4 | C[C@H](CO)N1C[C@H](C)[C@H](CN(C)Cc2cccc(O)c2)OCc2ccccc2-c2c(n(C)c3ccccc23)C1=O | -15.2% |  | 
5 | O=C1NC[C@H](Cc2ccccc2)N(C[C@@H]2CCCN2C[C@H](Cc2ccc(O)cc2)N2C[C@H](Cc3ccc(O)cc3)N(CC3CCCCC3)C(=O)C2=O)C1=O | -0.769% |  | 
6 | Cc1nc2c(OCc3ccc(OC(F)F)cc3)cccn2c1N(C)C(=O)CCC1CCCC1 |  |  | 26.9 µM (active)
7 | COc1ccc(SC[C@H](C)CN2CC[C@H](C(C)(C)C)CCC2=O)cc1 |  |  | 35 µM (active)
8 | CCc1nc2ccc(C(=O)Nc3ccc(OC)c(OC)c3)cn2c1N(C)CCC(C)C | -16.1% |  | 
9 | NC(=O)c1c(NC(=O)CSc2nnc(-c3ccco3)n2N)sc2c1CCCC2 |  | inactive | 
10 | Cc1cc(C)cc(OCC(=O)OCC(=O)NC2CCCCCCC2)c1 |  | inactive | 
11 | CN(CC(=O)Nc1ccc(Cl)c(C(F)(F)F)c1)CC(=O)NC1CCCCC1 |  | inactive | 
12 | CC(C)Oc1cc(F)ccc1-c1cc(C(=O)Nc2ccc(C(C)C)cc2)[nH]n1 | -38.6% [at 114 µM] |  | 
13 | O=C1CCCC2=C1CC(C(=O)OCc1ccccc1)C(=O)N2Cc1ccccc1 (stereo not drawn) | -14.5% |  | 
14 | Cc1ccccc1CN1C(=O)C(C)Sc2ccc(-c3ccco3)cc21 (stereo not drawn) | -19.1% [at 114 µM] |  | 
15 | COc1cc(S(=O)(=O)NC2CCCCC2C)ccc1Cl (stereo not drawn) | -99.8% [at 114 µM] |  | 
16 | Cc1ccc(N=C2NC(=O)/C(=C/C=C/c3ccco3)S2)cc1 |  | inactive; activator; fitted 1.0691 uM | 
17 | COc1cc(CNc2ccc(O)cc2)cc(Br)c1OCc1ccccc1F | -5.23% |  | 
18 | Cc1ccccc1/C=C1\SC(=S)N(/N=C/c2cc([N+](=O)[O-])ccc2O)C1=O | -28.9% [at 114 µM] |  | 
19 | O=C(c1[nH]c(C(F)(F)F)nc1-c1ccccc1)N1CCC(C(O)(c2ccccc2)c2ccccc2)CC1 | -30% [at 114 µM] |  | 
20 | CCCn1cc(SCC(=O)NCc2ccc3c(c2)OCO3)c2ccccc21 | -12.6% |  | 

Row | SMILES | activity change, negative = inhibition | outcome | Potency
21 | C[C@@H]1CN([C@@H](C)CO)C(=O)c2ccccc2-c2ccccc2CO[C@@H]1CN(C)S(=O)(=O)c1ccc(C(F)(F)F)cc1 | -28.9% |  | 
22 | C/C(=N\Nc1ccc([N+](=O)[O-])cc1)c1ccc(O)cc1 |  |  | 26.9 µM (active)
23 | CCN(CC)c1ccccc1/C=C/[n+]1ccc(CCCCI)c2ccccc21 |  |  | 49.4 µM (active)
24 | COc1ccc(S(=O)(=O)/N=C2/NC(=O)/C(=C\c3cc(OC)c(OC)cc3[N+](=O)[O-])S2)cc1 | -6.89% |  | 
25 | Cc1ccc(NCc2nc3ccccc3n2CCOc2ccccc2)cc1 | -4.19% |  | 
26 | Cc1ccc(C(=O)c2cn(Cc3cccc(F)c3)c3nc(C)ccc3c2=O)cc1 | 29.5% |  | 
27 | Cc1cccc(N(C)S(=O)(=O)c2c[nH]c3ccc([N+](=O)[O-])cc23)c1 | -3.24% [at 114 µM] |  | 
28 | COC(=O)c1ccc2c(=O)n(CCCCCC(=O)N3CCN(c4cc(C)ccc4C)CC3)c(=O)[nH]c2c1 | 1.96% |  | 
29 | COc1ccc(S(=O)(=O)N2CCCCC2)cc1NC(=O)c1c(F)cccc1Cl | -11.4% [at 114 µM] |  | 
30 | COC(=O)[C@H](Cc1ccccc1)NC(=O)c1ccc2ccccc2n1 | -25.2% |  | 
31 | CN(C)c1ccc(/C=C/c2cc[n+](C)c3ccccc23)cc1 |  |  | 49.4 µM (active)
32 | Cc1cccc(NC(=O)CSCC(=O)Nc2cccc(S(=O)(=O)N3CCCCCC3)c2)c1 | -8.32% |  | 
33 | Cn1c(N)c(C(=O)COC(=O)CCCOc2ccc(Cl)cc2Cl)c(=O)n(C)c1=O |  |  | 37.9 µM (active)
34 | O=C1NC[C@@H](Cc2cccc3ccccc23)N(CCc2cc(C(F)(F)F)cc(C(F)(F)F)c2)C1=O | 82.8% [at 114 µM] |  | 
35 | COc1ccc(C(=O)CC2(O)C(=O)N(Cc3cccc(C(F)(F)F)c3)c3ccccc32)cc1 (stereo not drawn) | -10.3% |  | 
36 | CC(=O)N1CCC[C@H]1C(=O)NCC1Cc2cc(-c3cccc(OC(F)(F)F)c3)ccc2O1 (stereo partly drawn) |  |  | 44.1 µM (active)
37 | CN(C)S(=O)(=O)N(CC(=O)NCCSc1ccc(Cl)cc1)c1ccccc1 | -4.68% |  | 
38 | CC(C)C[C@H]1COCCS(=O)(=O)N1Cc1cccc(C(F)(F)F)c1 | 25.2% [at 114 µM] |  | 
39 | Cc1cccc(CN2Cc3cccc4c3[C@H](C=CC4)CC2=O)c1 |  |  | 44.1 µM (active)
40 | O=C(Nc1cc(Cl)cc(Cl)c1)c1ccc(F)c(S(=O)(=O)NC2CCCC2)c1 |  | inactive [at 12.7 µM] | 

The compounds below were run against Rap guanine nucleotide exchange factor 3 (Homo sapiens) (UniProt O95398) (assay: Counterscreen qHTS for antagonist of cAMP-regulated guanine nucleotide exchange factor 3 (EPAC1) (AID 1645888;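 also: fluorescence loss as bound BODIPY-GDP is released from Rap1B; % of control where 0% means no effect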)). Conditions: Rap1B-BODIPY-GDP nucleotide exchange, fluorescence; series mostly up to 154 µM; activity change, negative = inhibition: at the top concentration.
Outline: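 Measured: fluorescence of BODIPY-GDP bound to Rap1B, which falls as exchange proceeds. Conditions include 50 uM competing GDP, 5 and 30 min reads, and a later cAMP challenge for antagonist detection.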

Sequence of Rap guanine nucleotide exchange factor 3 (Homo sapiens) (O95398 whole entry, looked up): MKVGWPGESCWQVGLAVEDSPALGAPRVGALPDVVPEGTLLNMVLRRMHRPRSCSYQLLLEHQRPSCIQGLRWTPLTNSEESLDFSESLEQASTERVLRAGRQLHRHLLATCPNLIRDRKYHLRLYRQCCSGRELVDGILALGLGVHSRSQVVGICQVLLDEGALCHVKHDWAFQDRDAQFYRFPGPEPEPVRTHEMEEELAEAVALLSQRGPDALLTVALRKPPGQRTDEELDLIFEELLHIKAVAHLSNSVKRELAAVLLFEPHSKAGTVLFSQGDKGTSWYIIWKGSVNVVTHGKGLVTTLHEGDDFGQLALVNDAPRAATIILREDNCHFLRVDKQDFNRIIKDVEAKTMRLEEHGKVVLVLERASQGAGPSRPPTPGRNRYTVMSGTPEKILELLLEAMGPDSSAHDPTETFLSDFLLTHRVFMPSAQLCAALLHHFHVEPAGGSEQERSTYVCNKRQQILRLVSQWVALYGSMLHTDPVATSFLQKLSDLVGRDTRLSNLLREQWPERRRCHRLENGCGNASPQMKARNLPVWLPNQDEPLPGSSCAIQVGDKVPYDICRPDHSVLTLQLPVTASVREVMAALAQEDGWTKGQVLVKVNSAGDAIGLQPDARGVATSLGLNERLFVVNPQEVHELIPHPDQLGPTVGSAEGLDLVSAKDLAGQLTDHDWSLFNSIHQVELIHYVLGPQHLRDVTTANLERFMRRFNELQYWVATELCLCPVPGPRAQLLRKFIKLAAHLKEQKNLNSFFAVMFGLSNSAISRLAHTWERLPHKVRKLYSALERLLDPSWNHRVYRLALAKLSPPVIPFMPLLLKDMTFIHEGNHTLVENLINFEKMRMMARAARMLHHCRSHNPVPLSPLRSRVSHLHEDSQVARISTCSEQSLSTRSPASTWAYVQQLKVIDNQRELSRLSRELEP

Row | SMILES | activity change, negative = inhibition
41 | C[C@H](CO)N1C[C@H](C)[C@H](CN(C)Cc2cccc(O)c2)OCc2ccccc2-c2c(n(C)c3ccccc23)C1=O | -3.58% [at 30.8 µM]
42 | CCCn1cc(SCC(=O)NCc2ccc3c(c2)OCO3)c2ccccc21 | -3.41% [at 30.8 µM]
43 | Cc1ccc(C(=O)c2cn(Cc3cccc(F)c3)c3nc(C)ccc3c2=O)cc1 | 16.6%
